# Most compounds without a hit are left out; they make up all but 21% or so of the library.
# Pf growth 48h = inhibits P. falciparum growth in the first generation, 48 h. P. falciparum luciferase growth in erythrocytes, 48 h. hit rate 5.9% among 310,000. Potency, µM (series often up to 28.7 µM), inactives show at the highest dose activity change, negative = inhibition, usual class: inhibitors; also: potency is read from the fitted curve at half-maximal effect; % is scaled to controls: 0 for no effect and ±100 for the full control effect
#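 Read-out is firefly luciferase luminescence from an integrated reporter in P. falciparum, so falling signal marks reduced parasite growth. Infected erythrocytes were at 2% hematocrit and 0.1% parasitemia (final) in Albumax-supplemented RPMI 1640.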
# Shiga inhibitor = Shiga toxin inhibition. AID 2315. Vero cells, Shiga toxin protein synthesis inhibition reporter. inhibition, % at 38.7 µM. hit rate 9.2% among 290,000; in the data active = inhibition mostly above about 28%, no sharp cut-off; inactive = mostly below about 43%; also: 0% is about no effect
# CHX counter = counter-screen for Shiga toxin inhibitors: cycloheximide protein synthesis inhibition | cell reporter, cycloheximide protein synthesis inhibition counterscreen | AID 2314 | max response, % | hit rate 12% among 300,000; in the data active = max response mostly above about 13%, no sharp cut-off; inactive = mostly below about 14%; also: read at 38.3 µM for the half of the compounds with a filed dose; 0% is about no effect
# Pf growth 96h = inhibits malaria parasite growth, 96 h. P. falciparum luciferase reporter growth, 96 h. Potency, µM (top dose mostly 28.7 µM), for the others: at the highest dose activity change, negative = inhibition, actives largely listed as inhibitors. hit rate 6.9% among 320,000. AID 504834; also: potency is read from the fitted curve at half-maximal effect; % is scaled to controls: 0 for no effect and ±100 for the full control effect
#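 Parasite growth measured via integrated firefly luciferase reporter in P. falciparum. Infected erythrocytes at 2% hematocrit, 0.05% parasitemia final were treated 96 hours at 37 C under 5% CO2, and luminescence was read.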
# The depositor's hits bear a star; i = inactive; u = inconclusive; x = no result shown. Unless noted, calls follow the shape of the dose curve; as a rule, active = well fitted inhibition curve with a large enough effect; inconclusive = small, poorly fitted or top-dose-only effect, or another doubt; inactive = no such curve, though single readings can be large or run the other way.
SMILES,Pf growth 48h,Shiga inhibitor,CHX counter,Pf growth 96h
CCc1ccc(NC(=S)N2CCC(NC(=O)C3CCCCC3)CC2)cc1,14.2%,-12.5,-0.8,-23.7%
CN1CCCCC1CCN1c2ccccc2Sc2ccc(S(C)=O)cc21 (stereo not drawn),u,-12.5,-5.9,1.51µM*
COC(=O)N/N=C\C=C\c1ccc2c(c1)OCO2,-5.5%,-7.8,-2.2,38.1%
Clc1ccccc1-c1nc(/C=N/N2CCOCC2)c2ccccn12,-3.6%,26.5,7.5,34.9%
CCCNC(=O)COc1ccccc1[N+](=O)[O-],35.5%,38.6,20.8,37.4%
CC(=O)c1c(C)n(-c2ccccc2Br)c2ccc(O)cc12,-13.7%,-17.2,-3.5,3.0%
O=C(O)/C=C/c1ccccc1,-5.9%,x,x,-8.9%
O=S(=O)(NCC1CCCO1)c1ccccc1F (stereo not drawn),10.9%,-2.0,6.7,16.0%
Cc1ccc(CN2CN(S(=O)(=O)c3cccs3)c3nc4ccccc4nc32)cc1,u,81.4*,90.8*,66.0%
COc1ccccc1CCN1CCCC(CN(C)C(=O)CCC(N)=O)C1 (stereo not drawn),1.5%,0.8,-1.5,0.0%
COc1ccc(C(=O)N2CCNC(=O)C2CC(=O)Nc2ccc(C)c(C)c2)cc1 (stereo not drawn),11.1%,-16.7,-0.2,9.28µM*
O=C(Nc1cccc(S(=O)(=O)NCc2ccco2)c1)c1cc(-c2ccccc2)nc2ccccc12,-2.4%,22.9,36.3*,u
Cc1ccc(S(=O)(=O)N2CCN(c3ncnc4scc(-c5ccc(F)cc5)c34)CC2)cc1,u,x,x,-23.8%
Cc1c(C(=O)/C=C/N(C)C)nnn1-c1ccc(Cl)cc1C#N,u,7.9,1.2,u
O=C(NC(=S)Nc1cc(C(F)(F)F)ccc1N1CCOCC1)c1sc2ccccc2c1Cl,2.08µM*,-5.3,-3.4,3.29µM*
O=C(/C=C/c1ccccc1)CC(O)(c1ccccc1)C(F)(F)C(F)F (stereo not drawn),x,-18.0,1.5,7.38µM*
C=CCn1c(SCC(=O)Nc2cccc(OC)c2)nnc1-c1cccnc1,-0.2%,-47.8,19.0*,u
Cc1sc2c(c1C)CN(Cc1ccncc1)CN2C(=O)c1ccco1,x,64.1*,41.3*,u
COc1ccc(/C=N/NC(=O)c2ccco2)cc1Cn1nc(C)cc1C,13.0%,66.9*,34.3*,-13.3%
COc1cc(NC(=O)c2cc3c(Cl)nc4ccccc4c3s2)cc(OC)c1OC,0.828µM*,-12.5,5.6,u
CCN(c1ccccc1)c1nc2ccsc2c(=O)s1,19.2%,25.4,23.0*,6.2%
CC(=O)c1cnc(SCc2ccc(Cl)cc2)nc1C,10.1%,29.9,10.9,27.8%
CCOC(=O)N/N=C\C=C\c1ccc2c(c1)OCO2,58.5%,58.1,35.2*,u
c1ccc(-c2nnc(-c3ccccn3)nc2NC2CCCCC2)cc1,0.928µM*,19.1,23.6,x
COc1ccc(C2C(C(=O)Nc3ccc4c(c3)OCCO4)c3ccccc3C(=O)N2C)cc1 (stereo not drawn),5.22µM*,2.3,7.9,u
SMILES,Pf growth 48h,Shiga inhibitor,CHX counter,Pf growth 96h
CCOc1ccc(N=C/C=C/c2ccccc2)c(O)c1,-94.2%,63.9*,21.6*,-87.1%
CCc1noc(C)c1C(=O)N(CC)CC(=O)NCc1ccc(Cl)cc1,12.4%,x,x,-9.7%
COC(=O)C1=C(C(=O)OC)[C@@H]2N(C)c3ccc(OC)cc3[C@@]23C[C@@H](C(=O)OC)N=C3N1,57.6%,-0.5,-4.9,25.2%
COc1ccc2nc(SCC(=O)NC(C)(C)C)[nH]c2c1,30.3%,55.7,8.4,-28.6%
C=CCNC(=S)N/N=C/c1ccc(N(CC)Cc2ccccc2)cc1,6.57µM*,-2.8,13.3*,0.0%
Cc1cc(C(=O)CSc2n[nH]c(N)n2)c(C)n1-c1ccccc1,105%,50*,37*,x
Cn1c(C(=O)N2CCCC(C(=O)c3ccc(C(F)(F)F)cc3)C2)cc(=O)n(C)c1=O (stereo not drawn),-7.0%,32.5,7.7,u
O=C(c1ccc(Cl)cc1)c1c[nH]c(C(=O)NNc2ccccc2)c1,6.5%,-19.5,-6.9,24.5%
CN(CCN1CCc2ccccc2C1)Cc1nc(-c2ccc3c(c2)OCO3)no1,17.0%,-8.3,-1.4,u
COc1ccccc1OCc1nc(-c2ccc([N+](=O)[O-])cc2)no1,52.2%,39.2*,24.5*,u
C/C(=N\NC(=O)COc1ccc(C)cc1C(C)C)c1ccc(-n2ccnc2)cc1,u,25.9,17.0*,u
CC(=O)N(C)c1ccc(NC(=S)Nc2cccc3ccccc23)cc1,0.7%,82.9*,43.9*,u
